Sampled rows, rich in hits. Any-hit rate of the full collection: about 5%.
ALR H2O2 inh = inhibitors of human ALR sulfhydryl oxidase, primary screen, biochemical, H2O2 detection, HRP-luminol luminescence, single point | FAD-linked sulfhydryl oxidase ALR (Homo sapiens), P55789 | purified ALR, DTT oxidation | inhibition, % (test concentration not listed) | 290,000 tested, 3.8% active;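 active means mean replicate inhibition above about 79%, with every replicate also reaching it, limit read from the data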
AI-2 QS modul = Vibrio harveyi AI-2 quorum sensing modulators, primary screen, JMH597 strain, luminescence/OD600 ratio; Vibrio harveyi JMH597 AI-2 luminescence/OD600 ratio, 9 h; stronger effect = lower value; strain lacks LuxN and CqsS sensors; 0 = neutral-control median; activity change, % at 7.5 µM; 300,000 tested, 0.4% active; in the data active means activity change below about -75%, passing the limit was not always enough;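 further: luminescence divided by OD600 gain over 9 h not by final OD600 alone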
PREPL inhibitor = PREPL enzyme inhibitors, primary screen, biochemical, fluorescence polarization. recombinant PREPL, fluorescence polarization activity-based probe. 320,000 tested, 0.68% active. Prolyl endopeptidase-like (Homo sapiens), Q4J6C6. inhibition, % at 5.96 µM; in the data active means inhibition above about 43%;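 further: 0% = enzyme with DMSO and 100% = wells lacking enzyme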
CHT allo act = CHT positive allosteric modulators, primary screen, cell-based, membrane potential dye, choline EC20; High affinity choline transporter 1 (Homo sapiens), Q9GZV3; CHT-expressing cells; stronger effect = higher value; LV-AA mutant CHT in HEK293 cells; B-score at 10 µM; 310,000 tested, 0.49% active;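 active means initial fluorescence not abnormally high and integrated response B-score, plate-corrected, over 3 SD above library mean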
Target sequence (Q9GZV3 whole entry, looked up): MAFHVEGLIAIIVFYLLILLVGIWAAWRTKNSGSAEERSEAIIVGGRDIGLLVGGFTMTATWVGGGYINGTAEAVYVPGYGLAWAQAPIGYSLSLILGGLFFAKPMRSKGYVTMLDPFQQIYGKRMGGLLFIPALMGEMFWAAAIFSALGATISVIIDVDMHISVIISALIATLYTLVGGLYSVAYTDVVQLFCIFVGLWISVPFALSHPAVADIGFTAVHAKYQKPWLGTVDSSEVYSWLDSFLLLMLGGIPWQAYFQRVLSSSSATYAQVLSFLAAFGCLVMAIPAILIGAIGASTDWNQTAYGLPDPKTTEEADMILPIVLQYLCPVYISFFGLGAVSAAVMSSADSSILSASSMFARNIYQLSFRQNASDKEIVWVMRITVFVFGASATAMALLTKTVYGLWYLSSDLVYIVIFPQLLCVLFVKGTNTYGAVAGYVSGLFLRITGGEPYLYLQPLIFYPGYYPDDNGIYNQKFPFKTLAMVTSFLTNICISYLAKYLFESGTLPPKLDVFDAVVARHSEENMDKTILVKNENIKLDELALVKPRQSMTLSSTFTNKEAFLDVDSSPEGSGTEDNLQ
CHT block = inhibitors of human choline transporter CHT | High affinity choline transporter 1 (Homo sapiens), Q9GZV3 | CHT-expressing cells, membrane potential dye, choline response; stronger effect = lower value | B-score at 10 µM | 310,000 tested, 0.86% active;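 active means B-score over 3 SD under the library average, and starting fluorescence ratio not unusually high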;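 further: choline stimulus applied at its EC90 after an EC20 pre-addition; B-score computed on integrated fluorescence ratio after choline addition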
CHT act confirm = CHT activators, confirmation, cell-based, membrane potential dye, duplicate; shares compounds with CHT allo act; CHT-expressing cells, membrane potential dye fluorescence (FDSS); % of choline EC20–EC90 response window; HEK293 expressing CHT LV-AA mutant; choline added at its EC20; AID 504833, 2011; 2,500 tested, 91% active; activation, % at 10 µM;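 active means primary screen active, with duplicate mean activation above negative control mean plus 3 SD, cut at about 11% in these data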
HEK293 MP dye = membrane potential response in parental HEK293 cells, counter-screen for CHT activator project, cell-based, membrane potential dye; shares compounds with CHT allo act; membrane potential dye fluorescence (FDSS); measured after EC20 choline addition; ratio readout change at 10 µM, hits read low; 2,500 tested, 62% active; AID 623908, 2012;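 active means duplicate-averaged ratio beyond 3 SD from buffer wells, up or down, though filed actives are nearly all decreases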
Starred values were filed as active, the others as inactive; i = inactive; nt = no result given.

SMILES	ALR H2O2 inh	AI-2 QS modul	PREPL inhibitor	CHT allo act	CHT block	CHT act confirm	HEK293 MP dye
COc1ccc(S(=O)(=O)N2CCc3ccccc32)cc1C(=O)Nc1ccc(C(N)=O)cc1	0.0	nt	2.5	i	i	nt	nt
Cc1sc2c(=O)n3c(nc2c1C(=O)NCCCN1CCOCC1)CCCCC3	0.5	18.9	11.2	6.9*	i	50.7*	-40.1*
Cc1cccc(Cn2c(SCCN3CCCCC3)nc3c2c(=O)[nH]c(=O)n3C)c1	-0.2	4.1	-8.3	9.05*	i	60.6*	-62.1*
COC(=O)c1ccc(CSc2ccc3nnc(-c4ccccn4)n3n2)o1	-11.7	48.7	2.7	i	i	35.0*	-35.6*
Cc1csc2c(C#N)c(=O)c3c(n12)CCC3	4.4	-6.1	6.9	6.61*	i	48.7*	-41.5*
O=C(NC1CCCC1)c1ccc(CS(=O)(=O)Cc2ccccc2F)o1	-4.1	10.1	-0.3	i	i	nt	nt
C[n+]1ccn(CC(=O)c2ccc(Br)cc2)c1	4.0	7.1	29.7	i	i	nt	nt
Cc1noc(C)c1COC(=O)c1ccc2ccccc2n1	1.4	12.2	1.9	i	i	nt	nt
O=C(CCNS(=O)(=O)c1ccc(Br)s1)NCc1ccc2c(c1)OCO2	-3.7	38.0	-11.6	i	i	nt	nt
CCOCCCN(C)C1CCN(C(=O)c2oc3ccccc3c2NC(=O)c2ccc([N+](=O)[O-])cc2)CC1	-14.2	-0.9	9.6	i	i	nt	nt
COc1ccccc1CN(C)C(=O)C(c1ccccc1)c1ccccc1	-1.8	12.2	3.4	11*	i	30.1*	i
CC(C)C(=O)Nc1cccc(C(=O)Nc2ccccc2C(=O)O)c1	-9.8	6.9	2.5	i	i	nt	nt
CN(C)c1ccc(CN2CCCCC2)cc1	15.4	4.2	-2.8	i	i	nt	nt
CCc1ccc2nc(N(CCCN(C)C)C(=O)c3ccc(S(=O)(=O)N4CCCC4)cc3)sc2c1	-13.5	15.7	-5.1	i	i	nt	nt
CSc1ccc(CCNC(=O)Cn2ncc3c([nH]c4ccccc43)c2=O)cc1	-0.9	-2.0	9.1	i	i	nt	nt
O=S(=O)(c1ccc(Cl)c(C(F)(F)F)c1)N1CCN(c2ccccn2)CC1	-8.1	19.0	-3.9	i	i	nt	nt
C=CCn1c(SCCN2CCCC2)nc2c([nH]c3ccccc32)c1=O	2.1	11.2	3.3	6.5*	i	39.6*	-40.8*
CC1CSc2n(-c3cccc(C(F)(F)F)c3)cc(-c3ccccc3)[n+]21 (stereo unspecified)	1.3	-10.7	-2.1	i	i	50.2*	-31.1*
CCCCc1ccc(/C(C)=N/NC(=O)C2CCCC2)cc1	-13.8	11.5	4.5	i	i	nt	nt
Cc1nn(-c2ccccn2)c2nc(-c3cccs3)cc(C(=O)NCc3ccco3)c12	4.9	23.4	-11.6	i	i	19.4*	i
CCC[n+]1c(C)sc2c3c(ccc21)CCCC3	-1.3	17.2	0.1	10.6*	i	82.1*	-68.6*
C=CCNc1nnc(SCC(=O)N2CCC(C(N)=O)CC2)s1	-17.6	-3.7	16.1	i	i	nt	nt
CN(CCO)S(=O)(=O)c1ccc2c(c1)C(=NNC(N)=O)c1cc(S(=O)(=O)N(C)CCO)ccc1-2	-4.5	14.0	0.1	8.21*	i	41.6*	-42.8*

Assay outcomes: PubChem, several laboratories
